These results are taken from PubChem BioAssay (NCI).

“And” between values parts separate entries of the source, which are not always exact repeats. Equal values may be shown once. About 83,000 compounds went through this panel and 20% of them were active in at least one assay; those are over-represented in the sample as a whole.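 Values shown are percent growth following 48 h exposure of cells in 96-well plates to a single concentration of compound; below 10 was considered active.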 The source made the active and inactive calls.

Some test systems named below: NCI-H322M lung; HOP-62 NSCLC; NCI-H460 lung; A549/ATCC NSCLC; 786-0 renal; COLO 205 colon; NCI-H226 lung.
Test in all cases: NCI-60 one-dose screen, 48 h (100 = growth as untreated, 0 = no growth, -100 = all killed)
Another test has as its system NCI-H23 lung. As to conditions: 10 µM unless noted.
A further test relates to HOP-92 NSCLC. As to conditions: 10 µM unless noted.
The subject of another test is NCI-H522 lung. Conditions: 10 µM unless noted.

In the case of `COC(=O)CCOc1ccccc1`, the growth with NCI-H23 lung is 85.4% (inactive); in the test with NCI-H322M lung (10 µM unless noted) it was 103% (inactive); in the test with HOP-62 NSCLC (10 µM unless noted), 101% (inactive); in the test with NCI-H460 lung (10 µM unless noted), 101% (inactive); in the test on HOP-92 NSCLC it was 86.2% (inactive); in the test on NCI-H522 lung, 87.9% (inactive). Besides, the growth in the test on A549/ATCC NSCLC (10 µM unless noted) is 85% (inactive); in the test on 786-0 renal (10 µM unless noted) it was 95.3% (inactive); in the test on COLO 205 colon (10 µM unless noted), 118% (inactive).
In the case of `O=C1C2=C(Nc3cc(Cl)ccc3N2)OC1c1c[nH]c2ccc(COc3ccccc3)cc12` (stereo not drawn), the growth with NCI-H23 lung is 59.3% (inactive); with NCI-H322M lung (10 µM unless noted), 64.7% (inactive); in the test on HOP-62 NSCLC (10 µM unless noted), -14.7% (active); in the test on NCI-H460 lung (10 µM unless noted) it was 59.7% (inactive); in the test on HOP-92 NSCLC, 42.3% (inactive); in the test with NCI-H522 lung, 54.8% (inactive). The results for the growth with A549/ATCC NSCLC (10 µM unless noted) and with 786-0 renal (10 µM unless noted) were 74.2% (inactive) and 38.8% (inactive), respectively.
With `O=P(O)(O)OC1C(OP(=O)(O)O)C(OP(=O)(O)O)C(OP(=O)(O)O)C(OP(=O)(O)O)C1OP(=O)(O)O.[Cu+2]` (stereo not drawn), the growth with NCI-H226 lung (10 µM unless noted) was 98.8% (inactive); in the test on NCI-H322M lung (10 µM unless noted), 106% (inactive); in the test on HOP-62 NSCLC (10 µM unless noted), 114% (inactive); with NCI-H460 lung (10 µM unless noted), 84.2% (inactive); in the test with HOP-92 NSCLC, 106% (inactive); in the test with NCI-H522 lung it was 101% (inactive). Moreover, the figures for the growth in the test with A549/ATCC NSCLC (10 µM unless noted), in the test on 786-0 renal (10 µM unless noted) and in the test on COLO 205 colon (10 µM unless noted) were 64.1% (inactive), 114% (inactive) and 111% (inactive), respectively.
For `Cc1cc(=NO)cc(C)n1O`, the growth was 114% (inactive) in the test on NCI-H226 lung (10 µM unless noted); 94.3% (inactive) in the test on NCI-H322M lung (10 µM unless noted); 100% (inactive) in the test on HOP-62 NSCLC (10 µM unless noted); 107% (inactive) in the test on NCI-H460 lung (10 µM unless noted); 120% (inactive) in the test with NCI-H522 lung; 113% (inactive) with A549/ATCC NSCLC (10 µM unless noted). Further, in the test with 786-0 renal (10 µM unless noted), the growth was 107% (inactive).
For the compound `CCCCCCC(C)CC1=C(O)c2ccccc2C(=O)C1=O` (stereo not drawn), the growth was 37.3% (inactive) in the test with NCI-H226 lung (10 µM unless noted); 51.7% (inactive) in the test with NCI-H322M lung (10 µM unless noted); 59.3% (inactive) in the test with HOP-62 NSCLC (10 µM unless noted); 14.3% (inactive) in the test on NCI-H460 lung (10 µM unless noted); 67% (inactive) with HOP-92 NSCLC; 56.2% (inactive) with NCI-H522 lung. In addition, the results for the growth in the test with A549/ATCC NSCLC (10 µM unless noted), in the test on 786-0 renal (10 µM unless noted) and in the test on COLO 205 colon (10 µM unless noted) were 36% (inactive), 27.1% (inactive) and 80.2% (inactive), respectively.
Consider `CC(=O)Oc1ccc(C2(c3ccc(OC(C)=O)cc3)C(=O)Nc3ccccc32)cc1`, for which the growth was 76.3% (inactive) and 82.9% (inactive) with NCI-H226 lung (10 µM unless noted); 33.1% (inactive) and 33.7% (inactive) in the test with NCI-H322M lung (10 µM unless noted); 109% (inactive) and 93.1% (inactive) with HOP-62 NSCLC (10 µM unless noted); 104% (inactive) in the test with NCI-H460 lung (10 µM unless noted); 68.4% (inactive) and 44.2% (inactive) with HOP-92 NSCLC; 95.7% (inactive) and 83.2% (inactive) in the test with NCI-H522 lung. Moreover, the growth in the test on A549/ATCC NSCLC (10 µM unless noted) is 96.1% (inactive) and 98% (inactive); in the test on 786-0 renal (10 µM unless noted), 107% (inactive) and 93% (inactive); in the test with COLO 205 colon (10 µM unless noted) it was 4.98% (active) and 17.2% (inactive).
As to `O=c1ccn2c(n1)OC1CC2OC1COC(c1ccccc1)(c1ccccc1)c1ccccc1` (stereo not drawn), the growth in the test on NCI-H226 lung (10 µM) was 102% (inactive); in the test on NCI-H226 lung (100 µM) it was 90.5% (inactive); in the test with NCI-H322M lung (10 µM) it was 106% (inactive); with NCI-H322M lung (100 µM) it was 49.9% (inactive); in the test on HOP-62 NSCLC (10 µM) it was 99.6% (inactive); with HOP-62 NSCLC (100 µM), 96.3% (inactive). The growth in the test on NCI-H460 lung (10 µM) was 106% (inactive); with NCI-H460 lung (100 µM), 94.5% (inactive); in the test on HOP-92 NSCLC, 72.4% [100 µM] (inactive); in the test on NCI-H522 lung it was 60.7% [100 µM] (inactive); in the test with A549/ATCC NSCLC (10 µM) it was 93.5% (inactive); in the test with A549/ATCC NSCLC (100 µM), 83% (inactive). The growth is 113% (inactive) with 786-0 renal (10 µM), 86.1% (inactive) in the test with 786-0 renal (100 µM), 112% (inactive) in the test on COLO 205 colon (10 µM) and 115% (inactive) with COLO 205 colon (100 µM).
For `O=c1[nH]c(=S)[nH]n1C(=S)n1[nH]c(=S)[nH]c1=O`, the growth in the test with NCI-H226 lung (10 µM unless noted) was 85% (inactive); in the test with NCI-H322M lung (10 µM unless noted) it was 96.8% (inactive); in the test on HOP-62 NSCLC (10 µM unless noted), 97.2% (inactive); in the test on NCI-H460 lung (10 µM unless noted) it was 103% (inactive); in the test with HOP-92 NSCLC, 82.2% (inactive); in the test on NCI-H522 lung it was 84.6% (inactive). Further, the growth in the test on A549/ATCC NSCLC (10 µM unless noted) is 93.6% (inactive); in the test with 786-0 renal (10 µM unless noted), 106% (inactive); in the test with COLO 205 colon (10 µM unless noted) it was 111% (inactive).
Consider `OC1CCCN(Cc2ccccc2)C1` (stereo not drawn), for which the growth is 106% (inactive) in the test on NCI-H226 lung (10 µM unless noted); 113% (inactive) in the test on NCI-H322M lung (10 µM unless noted); 107% (inactive) in the test with HOP-62 NSCLC (10 µM unless noted); 107% (inactive) with NCI-H460 lung (10 µM unless noted); 106% (inactive) in the test on HOP-92 NSCLC; 101% (inactive) in the test on NCI-H522 lung. The growth in the test with A549/ATCC NSCLC (10 µM unless noted) was 85.4% (inactive); in the test with 786-0 renal (10 µM unless noted), 115% (inactive); with COLO 205 colon (10 µM unless noted), 102% (inactive).
Regarding `COc1cc(NCCCCCNC(C)C)c2ncccc2c1`, the growth in the test on NCI-H226 lung (10 µM unless noted) is 90.5% (inactive) and 94% (inactive); with NCI-H322M lung (10 µM unless noted) it was 82.7% (inactive) and 104% (inactive); in the test on HOP-62 NSCLC (10 µM unless noted) it was 87.3% (inactive) and 92.5% (inactive); in the test with NCI-H460 lung (10 µM unless noted) it was 103% (inactive) and 117% (inactive); in the test with HOP-92 NSCLC, 82.5% (inactive); in the test on NCI-H522 lung, 92.2% (inactive) and 42% (inactive). In addition, the growth is 101% (inactive) and 94.7% (inactive) with A549/ATCC NSCLC (10 µM unless noted); 94.4% (inactive) and 89.3% (inactive) with 786-0 renal (10 µM unless noted); 91.7% (inactive) and 87.9% (inactive) in the test on COLO 205 colon (10 µM unless noted).
As for `CCc1ccc(OC(=O)CCl)cc1`, the growth was 97% (inactive) in the test with NCI-H226 lung (10 µM unless noted); 102% (inactive) in the test on NCI-H322M lung (10 µM unless noted); 110% (inactive) in the test with HOP-62 NSCLC (10 µM unless noted); 106% (inactive) in the test on NCI-H460 lung (10 µM unless noted); 101% (inactive) in the test with HOP-92 NSCLC; 102% (inactive) in the test on NCI-H522 lung. For the same compound, the growth with A549/ATCC NSCLC (10 µM unless noted) is 105% (inactive); in the test with 786-0 renal (10 µM unless noted), 104% (inactive); in the test with COLO 205 colon (10 µM unless noted), 111% (inactive).
